Bioassay records from PubChem.
This is a sample that favours compounds with a hit; in the whole collection about 11% have one here.
Tau fluor cs: counter-screen for tau fibril formation inhibitors. tau K18 P301L Alexa594 fluorescence, heparin fibrillization. Potency, µM (titrated, usually from 57.7 µM). 280,000 tested, 0.93% active. AID 1463; note: nearly all actives have a fitted effect of over 55% in size
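Human K18 P301L tau (15 uM unlabeled plus 0.24 uM Alexa 594-labeled, final) in 100 mM sodium acetate pH 7 was mixed with compound and 20 uM heparin and incubated 6 hr at 37 C.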
Coupling enz: inhibits coupling enzyme system, counter-screen for aldolase hits; coupling enzyme system counterscreen, AmpLite Red fluorescence; activity change, negative = inhibition, % at 58.2 µM, hits read low; 290,000 tested, 0.67% active; AID 2472; in the data active = activity change below about -30%
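Coupling enzymes only (glyceraldehyde-3-phosphate) + compound, at 57.5 uM final, 10 min RT; add substrate/coupling/AmpLite Red mix, 20 min RT; fluorescence ex 525/em 598 nm. Actives flag coupling-system interference.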
Tau FP inhib: blocks human tau fibril formation measured by polarization | K18 P301L tau heparin fibrillization, Alexa594 FP, 6 h | Potency, µM (highest dose often 57.7 µM), most hits filed as inhibitors | 280,000 tested, 0.39% active | AID 1468; note: nearly all actives have a fitted effect of over 55% in size
Target sequence (P10636 561-689 P618L limits assumed): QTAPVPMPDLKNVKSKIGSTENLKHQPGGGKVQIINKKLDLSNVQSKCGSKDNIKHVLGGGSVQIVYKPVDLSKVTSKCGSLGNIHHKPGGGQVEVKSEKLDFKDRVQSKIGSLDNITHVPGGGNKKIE
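Quantitative HTS format: compounds meet 15 uM recombinant K18 P301L tau and Alexa 594-tau tracer in 100 mM sodium acetate pH 7; 20 uM heparin triggers fibrillization at 37 C over 6 hr; FP gives the signal.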
Tau ThT inhib: blocks human tau fibril formation measured by thioflavin T; Potency, µM (top dose mostly 57.4 µM), usual class: inhibitors; 270,000 tested, 2.1% active; recombinant tau K18 P301L (four-repeat tau fragment), heparin-induced fibrillization, ThT fluorescence; note: nearly all actives have a fitted effect of over 55% in size
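K18 P301L tau (15 uM + 0.24 uM Alexa 594-tagged), heparin 20 uM, NaOAc pH 7, 6 h 37 C; ThT 30 uM, 1 h RT, ex 450/em 510 nm.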
Sfp inh: Sfp phosphopantetheinyl transferase inhibition; Biochemical Sfp PPTase activity, qHTS; Q9F4F7; AID 1490; Potency, µM, hits mostly inhibitors; 310,000 tested, 3.5% active;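 note: the enzyme is Sfp with the accession as filed and its product quenches rhodamine fluorescence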
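After 15 min at room temperature with compound, 15 nM Sfp received 5 uM rhodamine-CoA plus 12.5 uM BHQ-2-ybbR (50 mM Hepes pH 7.6, 10 mM MgCl2). Rate came from the fluorescence difference over 30 min, ex 525/em 598 nm.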
G9a block: blocks human histone lysine methyltransferase G9a; G9a H3K9 monomethylation, AlphaScreen, 2 h; Potency, µM (highest dose often 102 µM), usual class: inhibitors; 350,000 tested, 8.8% active; AID 504332; note: nearly all actives have a fitted effect of over 75% in size
Target sequence (Q96KQ7 913-1193 limits assumed): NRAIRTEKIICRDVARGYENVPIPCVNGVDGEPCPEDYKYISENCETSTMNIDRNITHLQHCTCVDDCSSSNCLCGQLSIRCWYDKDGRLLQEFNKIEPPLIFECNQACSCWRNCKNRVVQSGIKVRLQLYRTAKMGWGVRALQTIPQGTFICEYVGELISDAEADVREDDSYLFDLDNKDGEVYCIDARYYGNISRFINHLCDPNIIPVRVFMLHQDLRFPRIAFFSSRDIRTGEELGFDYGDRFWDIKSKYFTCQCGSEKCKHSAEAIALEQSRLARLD
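Readings reflect AlphaScreen signal from monomethyl-H3K9 antibody detection. HMT at 20 nM; substrate b-H3K9 500 nM; cofactor SAM 20 uM; 2 h RT reaction; compounds tested as titrations in qHTS with 15 min preincubation.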
Large screens that a line does not name were inactive; [ ] = another dose, or the depositor's remark. Unless noted, calls come from the whole dose curve; as a rule, active = well fitted curve in the direction sought with a large enough effect; inconclusive = small, poorly fitted or top-dose-only effect, or another doubt; inactive = no such curve, though single readings can be large; an effect the other way counts as inactive or inconclusive.

CC(C)NC(=O)c1cc(-c2ccco2)nn1-c1ccc(Cl)cc1	Tau ThT inhib inconclusive, Sfp inh 10µM, G9a block 3.5µM (no result: Coupling enz)
Cc1ccc(CNC(=O)CSc2nc(=O)n3cccc(C)c3n2)cc1	none (no result: Tau fluor cs, Coupling enz, Tau FP inhib, Tau ThT inhib, Sfp inh)
COc1ccc(C(=O)CN(Cc2ccccc2)C2=NCCS2)cc1	none
CCOc1ccc(-n2c(=O)c3c(C)c(C)sc3n(Cc3ccccc3C)c2=O)cc1	none (no result: Coupling enz, Sfp inh)
Cc1ccc(C)c(S(=O)(=O)N/N=C/c2ccc(N(C)C)cc2)c1	Tau fluor cs inconclusive, Tau ThT inhib inconclusive, G9a block inconclusive
Cc1cccc(CNC(=O)Cc2csc3ccccc23)c1	none (no result: Coupling enz, Sfp inh)
Cc1ccc(CCNC(=O)c2cccc(NC3=NC4CS(=O)(=O)CC4S3)c2)cc1 (centres undefined)	G9a block inconclusive (no result: Tau fluor cs, Tau FP inhib, Tau ThT inhib)
Cc1ccc(CNC(=O)CCCn2c(=O)c3ccccc3n(CC(=O)Nc3ccc(C)cc3)c2=O)cc1	none (no result: Coupling enz, Sfp inh)
COc1ccc(C2(N3CCN(c4cccc(C)c4C)CC3)C(=O)c3ccccc3C2=O)cc1	none (no result: Coupling enz, Sfp inh)
O=C(O)CC(C(=O)OCCOc1ccccc1)N1CCOCC1 (centres undefined)	G9a block 79µM
Cc1sc2ncnc(SCC(=O)Nc3ncccc3O)c2c1C	none (no result: Tau fluor cs, Coupling enz, Tau FP inhib, Tau ThT inhib, Sfp inh)
Cc1cccc(N2CCN(C(=O)Cn3cccc3)CC2)c1C	Tau ThT inhib inconclusive, G9a block 50.1µM
CSc1ncnc2c1ncn2C1OC(CO)C(O)C1O (centres undefined)	none (no result: G9a block)
Cc1cccnc1NC(=O)CSc1ncnc2sc(C)c(C)c12	G9a block 50µM (no result: Tau fluor cs, Coupling enz, Tau FP inhib, Tau ThT inhib, Sfp inh)
CN1CCN(CCCNC(=O)c2ccc(/C=C3/Sc4ccccc4N(Cc4cccc(Cl)c4)C3=O)cc2)CC1	Sfp inh 50µM, G9a block 40µM
CCOc1ccc2nc(N3CCCCCC3)sc2c1	Tau ThT inhib inconclusive
Cc1ccsc1/C=N/NC(=O)c1ccc2ccccc2c1	none (no result: Tau fluor cs, Tau FP inhib, Tau ThT inhib)
CCSc1ccccc1C(=O)Nc1ccc(S(=O)(=O)NC(C)=O)cc1	Tau ThT inhib inconclusive, Sfp inh 25µM (no result: G9a block)
CCN(CC)CCNS(=O)(=O)c1ccc(OC)c(Br)c1	G9a block 4µM
Cc1ccc(C)c(OCCOCCN2CC(C)OC(C)C2)c1C (centres undefined)	Sfp inh inconclusive, G9a block 13µM
CCCCCOc1ccc(C(=O)CCN2CCOCC2)cc1	G9a block 45µM (no result: Tau fluor cs, Tau FP inhib, Tau ThT inhib)
CC(C)N(Cc1nccn1C)C(=O)CC1C(=O)NCCN1Cc1ccc(F)c(F)c1 (centres undefined)	G9a block 40µM (no result: Tau fluor cs, Coupling enz, Tau FP inhib, Tau ThT inhib)
COc1ccc(C(C)=O)cc1COC(=O)CCNS(=O)(=O)c1ccc(C(C)=O)cc1	none (no result: Tau fluor cs, Coupling enz, Tau FP inhib, Tau ThT inhib)
Cc1ccc(Oc2nc(CN3CCOCC3)nc3sc4c(c23)CCC(C)C4)cc1C (centres undefined)	Sfp inh 40µM
O=C(CNC(=O)c1ccc2c(c1)OCO2)N/N=C/c1cc(Br)ccc1O	G9a block 79.4µM (no result: Tau fluor cs, Tau FP inhib, Tau ThT inhib)
NC1=NC(=O)/C(=C\c2ccco2)S1	Tau fluor cs inconclusive, Tau FP inhib inconclusive, Tau ThT inhib 18µM, Sfp inh 35µM
O=C(COc1ccccc1)N1CCN(C(=O)c2ccc([N+](=O)[O-])cc2)CC1	none (no result: G9a block)
O=C(Nc1ccc2c(c1)C(=O)OC2)c1ccccc1Cl	G9a block 50µM (no result: Tau fluor cs, Tau FP inhib, Tau ThT inhib)
CCCCNC(=S)NCc1ccc2[nH]c3c(c2c1)CCCC3	Tau fluor cs inconclusive, Tau FP inhib inconclusive, G9a block inconclusive
COc1ccc(OC)c(Nc2ccc(Nc3cc(OC)ccc3OC)nn2)c1	Tau fluor cs 12.6µM[quencher], Tau FP inhib inconclusive, Tau ThT inhib inconclusive, G9a block 44.7µM
